Several values for one entry are separate records, joined by “and”; a condition that tells them apart may be missing. Identical values can stand only once. Records with an inconclusive call do not appear. Activity calls are given as the source filed them. Unless noted, calls follow the shape of the dose curve; as a rule, active = well fitted curve in the direction sought with a large enough effect; inconclusive = small, poorly fitted or top-dose-only effect, or another doubt; inactive = no such curve, though single readings can be large; an effect the other way counts as inactive or inconclusive.
Columns and labels:
Hek293T = experiment: Primary qHTS to identify gynecologic anti-cancer compounds using libraries of approved drugs and bioactive compounds (AID 1345084); conditions: Gynecologic cancer cell panel viability, ATPlite luminescence, 48 h, control line for the selectivity index; series mostly up to 57.5 µM; also: % is scaled to controls: 0 for no effect and ±100 for the full control effect; nearly all actives have a fitted effect of over 55% in size
Outline: (§1)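 Five-concentration response, 48 h; readout is ATP-driven luciferase luminescence.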

JEG-3 = experiment: as above; conditions: Gynecologic cancer cell panel viability, ATPlite luminescence, 48 h; series mostly up to 57.5 µM
Outline: as §1

OV90 = experiment: as above; conditions: Gynecologic cancer cell panel viability, ATPlite luminescence, 48 h; series mostly up to 57.5 µM
Outline: as §1

PA-1 = experiment: as above; conditions: Gynecologic cancer cell panel viability, ATPlite luminescence, 48 h; series mostly up to 57.5 µM
Outline: as §1

SKOV3 = experiment: as above; conditions: Gynecologic cancer cell panel viability, ATPlite luminescence, 48 h; series mostly up to 57.5 µM
Outline: as §1

Tov-21-G = experiment: as above; conditions: Gynecologic cancer cell panel viability, ATPlite luminescence, 48 h; series mostly up to 57.5 µM
Outline: as §1

Tov112D = experiment: as above; conditions: Gynecologic cancer cell panel viability, ATPlite luminescence, 48 h; series mostly up to 57.5 µM
Outline: as §1

[1] = Drug repurposing screens with cells derived from glioblastoma tumor samples (AID 1345199); conditions: GBM patient neurospheres viability, ATP luminescence, 48 h; also: nearly all actives have a fitted effect of over 40% in size; also: potency is read from the fitted curve at half-maximal effect; as to activity, negative = cell killing: % is scaled to controls: 0 for no effect and ±100 for the full control effect
Outline: (§2)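 Four patient lines of CD133+ GBM neurospheres were screened at several concentrations; hits were retested in those lines plus three slower-growing GBM lines, using 48-hour treatment and ATP-based viability.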

astro = experiment: as above; conditions: viability, ATP luminescence, 48 h; series mostly up to 45.9 µM
Outline: as §2

[2] = biological target: Nuclear receptor subfamily 1 group I member 2 (Rattus norvegicus) (UniProt Q9R1A7); experiment: qHTS assay for small molecule activators of the rat pregnane X receptor (rPXR) signaling pathway (AID 651751; call rule not given here; also: 0% is about no effect); conditions: rPXR reporter cells, luciferase (One-Glo), 24 h
[3] = qHTS assay for small molecule activators of the human pregnane X receptor (PXR) signaling pathway (AID 720659; call rule not given here; also: 0% is about no effect)
[4] = at 45.9 µM (top of the series), tumour line B
[5] = at 45.9 µM (top of the series), tumour line D
[6] = at 46 µM (top of the series), tumour line A
[7] = at 46.1 µM (top of the series), tumour line C

Nuclear receptor subfamily 1 group I member 2 (Rattus norvegicus), sequence (Q9R1A7 whole entry, looked up): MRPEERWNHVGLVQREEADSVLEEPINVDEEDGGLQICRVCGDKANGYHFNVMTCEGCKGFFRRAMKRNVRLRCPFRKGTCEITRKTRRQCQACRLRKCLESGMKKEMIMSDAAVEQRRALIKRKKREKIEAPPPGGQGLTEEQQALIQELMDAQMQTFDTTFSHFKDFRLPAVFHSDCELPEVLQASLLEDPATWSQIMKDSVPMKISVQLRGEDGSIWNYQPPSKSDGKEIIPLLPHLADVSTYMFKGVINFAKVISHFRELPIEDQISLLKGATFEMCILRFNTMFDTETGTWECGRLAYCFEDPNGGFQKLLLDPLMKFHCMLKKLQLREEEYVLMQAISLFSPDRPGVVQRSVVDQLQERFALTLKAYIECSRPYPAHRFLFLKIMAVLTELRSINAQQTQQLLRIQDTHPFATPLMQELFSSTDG

C/C=C/C(=O)N(CC)c1ccccc1C
inactive: outcome (Hek293T) | outcome (JEG-3) | Potency (OV90) | outcome (PA-1) | outcome (SKOV3) | outcome (Tov-21-G) | outcome (Tov112D) | activity, negative = cell killing ([1]; at 20 µM (top of the series), tumour line C) -3.94% | activity, negative = cell killing ([1]; at 21.2 µM (top of the series), tumour line B) 0.996% | activity, negative = cell killing ([1]; at 21.2 µM (top of the series), tumour line D) -17.6% | activity, negative = cell killing ([1]; at 21.3 µM (top of the series), tumour line A) -13.7% | outcome (astro)

Cc1c(I)c(=O)n(-c2ccccc2)n1C
inactive: outcome (Hek293T) | outcome (JEG-3) | Potency (OV90) | outcome (PA-1) | outcome (SKOV3) | outcome (Tov-21-G) | outcome (Tov112D) | activity, negative = cell killing [1, 4] -4.2% | activity, negative = cell killing [1, 5] -14% | activity, negative = cell killing [1, 6] -24.2% | activity, negative = cell killing [1, 7] 3.68% | outcome (astro)

Cn1c(=O)c2c(ncn2CCO)n(C)c1=O
inactive: outcome (Hek293T) | outcome (JEG-3) | Potency (OV90) | outcome (PA-1) | outcome (SKOV3) | outcome (Tov-21-G) | outcome (Tov112D) | activity, negative = cell killing [1, 4] -5.04% | activity, negative = cell killing [1, 5] -0.441% | activity, negative = cell killing [1, 6] -29% | activity, negative = cell killing [1, 7] -21.7% | outcome (astro)

CC(=O)Oc1cccc(C)c1
inactive: outcome (Hek293T) | outcome (JEG-3) | Potency (OV90) | outcome (PA-1) | outcome (SKOV3) | outcome (Tov-21-G) | outcome (Tov112D) | activity, negative = cell killing [1, 4] -2.63% | activity, negative = cell killing [1, 5] -6.87% | activity, negative = cell killing [1, 6] -17.9% | activity, negative = cell killing [1, 7] -0.258% | outcome (astro)

CN1C(=O)CC(c2ccccc2)C1=O (stereo not given)
inactive: outcome (Hek293T) | outcome (JEG-3) | Potency (OV90) | outcome (PA-1) | outcome (SKOV3) | outcome (Tov-21-G) | outcome (Tov112D) | activity, negative = cell killing [1, 4] 3.75% | activity, negative = cell killing [1, 5] 1.43% | activity, negative = cell killing [1, 6] 1.73% | activity, negative = cell killing [1, 7] -11.6% | outcome (astro)

CCN(CC)CC1CCCCN1CC(=O)N1c2ccccc2C(=O)Nc2cccnc21 (stereo not given)
active: Potency ([1]; tumour line A) 20 µM
inactive: outcome (Hek293T) | outcome (JEG-3) | Potency (OV90) | outcome (PA-1) | outcome (SKOV3) | outcome (Tov-21-G) | outcome (Tov112D) | activity, negative = cell killing [1, 4] -15.7% | activity, negative = cell killing [1, 5] -5.02% | activity, negative = cell killing [1, 7] -18.7% | outcome (astro)

O=C(O)c1cc(=O)c2ccccc2o1
inactive: outcome (Hek293T) | outcome (JEG-3) | Potency (OV90) | outcome (PA-1) | outcome (SKOV3) | outcome (Tov-21-G) | outcome (Tov112D) | activity, negative = cell killing [1, 4] -4.66% | activity, negative = cell killing [1, 5] -22.4% | activity, negative = cell killing [1, 6] -22.8% | activity, negative = cell killing [1, 7] -14.3% | outcome (astro)

CC(=O)Nc1ccccc1
inactive: outcome (Hek293T) | outcome (JEG-3) | Potency (OV90) | outcome (PA-1) | outcome (SKOV3) | outcome (Tov-21-G) | outcome (Tov112D) | activity, negative = cell killing [1, 4] -6.03% | activity, negative = cell killing [1, 5] -14.5% | activity, negative = cell killing [1, 6] -21.5% | activity, negative = cell killing [1, 7] 6.02% | outcome (astro) | max response [2] 2.33% | outcome [3]

CC(C)CCOC(=O)c1ccc(N(C)C)cc1
inactive: outcome (Hek293T) | outcome (JEG-3) | Potency (OV90) | outcome (PA-1) | outcome (SKOV3) | outcome (Tov-21-G) | outcome (Tov112D) | activity, negative = cell killing [1, 4] -5.37% | activity, negative = cell killing [1, 5] -2.75% | activity, negative = cell killing [1, 6] -50% | activity, negative = cell killing [1, 7] -13.2% | outcome (astro)

CC(N)CCCC(C)(C)O (stereo not given)
inactive: outcome (Hek293T) | outcome (JEG-3) | Potency (OV90) | outcome (PA-1) | outcome (SKOV3) | outcome (Tov-21-G) | outcome (Tov112D) | activity, negative = cell killing [1, 4] -8.17% | activity, negative = cell killing [1, 5] -3.88% | activity, negative = cell killing [1, 6] -24.8% | activity, negative = cell killing [1, 7] -13.9% | outcome (astro)

Cc1c(N(C)C)c(=O)n(-c2ccccc2)n1C
inactive: outcome (Hek293T) | outcome (JEG-3) | Potency (OV90) | outcome (PA-1) | outcome (SKOV3) | outcome (Tov-21-G) | outcome (Tov112D) | activity, negative = cell killing [1, 4] -5.14% | activity, negative = cell killing [1, 5] -8.5% | activity, negative = cell killing [1, 6] -17.7% | activity, negative = cell killing [1, 7] -17.7% | outcome (astro) | max response [2] -0.504% and 0.241% | outcome [3]

NC(=O)CCCCC1CCSS1 (stereo not given)
inactive: outcome (Hek293T) | outcome (JEG-3) | Potency (OV90) | outcome (PA-1) | outcome (SKOV3) | outcome (Tov-21-G) | outcome (Tov112D) | activity, negative = cell killing [1, 4] -3.9% | activity, negative = cell killing [1, 5] 6.2% | activity, negative = cell killing [1, 6] -23.7% | activity, negative = cell killing [1, 7] 2.37% | outcome (astro)

N[C@@H](Cc1ccc(O)cc1)C(=O)O
inactive: activity change, negative = cytotoxicity (Hek293T) 11.5% [at 11.6 µM] | activity change, negative = cytotoxicity (JEG-3) 4.09% [at 11.6 µM] | activity change, negative = cytotoxicity (OV90) 9.24% [at 11.6 µM] | activity change, negative = cytotoxicity (PA-1) 1.05% [at 11.6 µM] | activity change, negative = cytotoxicity (SKOV3) -0.073% [at 11.6 µM] | activity change, negative = cytotoxicity (Tov-21-G) 5.15% [at 11.6 µM] | activity change, negative = cytotoxicity (Tov112D) 8.21% [at 11.6 µM] | activity, negative = cell killing [1, 4] -2.51% | activity, negative = cell killing [1, 5] -14.6% | activity, negative = cell killing [1, 6] -11% | activity, negative = cell killing [1, 7] 37.9% | outcome (astro)

— PubChem BioAssay (NCATS)
